We go through 40 compounds from PubChem BioAssay AID720526 (National Center for Advancing Translational Sciences (NCATS), 2013).

Inconclusive results are not listed. The source made the active and inactive calls. Calls come from the whole dose curve; as a rule, active = well fitted activation curve with a large enough effect; inconclusive = small, poorly fitted or top-dose-only effect; inactive = no such curve, though single readings can be large or run the other way.
Potency is the fitted concentration of half-maximal effect.

A short description of this test: qHTS Assay for NPC1 Promoter Activators: Hit Validation Using Renila Luciferase Read-Out for NPC1. For activity change, positive = activation: % of control where 0% means no effect. Conditions: Huh7 NPC1 promoter-luciferase reporter, luminescence, 24 h; series mostly up to 76.9 µM; activity change, positive = activation: at the top concentration. The source says:
Niemann Pick Type C (NPC) is a rare neurodegenerative lipidosis that is characterized by lipid storage in the endosomal/lysosomal system. Treatment modalities for this devastating disease are currently non-existent due to the severe obstacles associated with accessing the central nervous system with proteins or genes. The majority of mutations causing NPC disease are missense mutations that are distributed throughout the length of the NPC1 protein, with the most prevalent being the I1061T allele. Although NPC1 mutant proteins may be functional, they are typically trapped in the ER due to misfolding. […] We have developed and optimized a cell based renilla luciferase reporter assay in 1536 well format for the identification of up-regulators of the mutant Rab9 promoter. This assay presents data on the validation of hits from the primary screen, which used a firefly luciferase read-out. NIH Chemical Genomics Center [NCGC] NIH Molecular Libraries Probe Production centers Network [MLPCN] MLPCN Grant: MH089375 Assay Submitter (PI): Yiannis A. Ioannou
Huh7 cells stably expressing NPC promoter-luciferase will be seeded at 1,500 cells/well in 5 uL in 1,536-well white opaque plates with 23 nL/well of compound in DMSO solution. The assay plates will be incubated at 37 deg C for 24 hours, after which 3 uL/well BriteLite plus luciferase detection reagent mixture (Perkin Elmer) will be added. Luminescence signal will be measured in a ViewLux plate reader (Perkin Elmer) after a 10 minute incubation at the room temperature.
For orientation: In qHTS, concentration-response curves come from the screen itself.
Consider `Cc1nc(-c2ccc(S(=O)(=O)Oc3ccc(Cl)cc3Cl)s2)cs1`, for which the “activity change, positive = activation” value is -47.3% (inactive).

For the compound `O=C(COC(=O)c1ccc(-c2nnc(-c3ccccc3)o2)cc1)c1ccccc1`, the “activity change, positive = activation” value was -10.3% (inactive). Turning to `CC(C)C(NC(=O)c1ccc([N+](=O)[O-])cc1Cl)C(=O)N1CCCC1` (stereo not given), the “activity change, positive = activation” value is -2.08% (inactive). In the case of `Cc1ccccc1NC(=O)Cc1nc(COC(=O)CC(C)c2ccccc2)cs1` (stereo not given), the “activity change, positive = activation” value was -2.66% (inactive). The same measure, in the same setting: the value for `O=C(CCCn1c(=O)oc2ccccc21)N1CCN(c2ccccn2)CC1` was -4.35% (inactive); that for `COc1ccccc1NC(=S)NCc1ccc(Cl)cc1` was 5.09% (inactive).

With `COc1ccccc1OCCCC(=O)NCc1ccco1`, the “activity change, positive = activation” value was 6.95% (inactive). The same measure, in the same setting: the value for `O=C(NNC(=O)C1COc2ccccc2O1)c1ccccc1O` (stereo not given) was -71% (inactive); that for `Cc1ccc(C(=O)Nc2nnc(S(=O)(=O)N3CCOCC3)s2)cc1` was 4.97% (inactive); that for `CCOc1cc(C2C(C#N)=C(N)Oc3n[nH]c(C)c32)ccc1OCCN1CCOCC1` (stereo not given) was 10.2% (inactive). Same read-out and setting: as for `COc1ccc(NC(=O)CN(C)C(=O)c2ccc(=O)[nH]c2)cc1`, the figure is -7.94% (inactive); as for `O=C(CSc1nnc(-c2ccc([N+](=O)[O-])cc2)o1)Nc1ccccn1`, -72.1% (inactive). Regarding `COc1ccccc1N(C(=O)c1snc(C(N)=O)c1N)C(C(=O)NC1CCCCC1)c1cccc(OC)c1OC` (stereo not given), the Potency is 11.6 µM (active). `Cc1csc(NC(=O)CSc2nnc(-c3ccncc3)o2)n1`: the “activity change, positive = activation” value was -30.8% (inactive). On the same count and under the same terms, as for `Cc1ccc(N=Cc2sc(O)c3ccccc23)c(C)c1`, the figure is -14.6% (inactive); as for `Cc1cc(C)cc(N(CC(=O)NC2CCCC2)C(=O)CNC(=O)c2ccco2)c1`, 3.56% (inactive); as for `Cc1ccc(C)c(Nc2cc(C)nc3ncnn23)c1`, -15.2% (inactive).

For `COCCNC(=O)C1CCC(CNS(=O)(=O)c2ccc(F)cc2)CC1` (stereo not given), the “activity change, positive = activation” value was 0.674% (inactive). Still for that read-out and setting: as for `CC(=O)Nc1ccc(-c2csc(Nc3ncccn3)n2)cc1`, the figure is 4.37% (inactive); as for `Cc1ccccc1NC(=O)CSc1ccc(-c2cccnc2)nn1`, 8.75% (inactive); as for `Cc1nnc2n(c1=O)N=C(c1ccc(Cl)cc1)CS2`, 11.5% (inactive). On the same count and under the same terms, as for `CN(C)C(=O)[C@H]1C[C@H]1[C@@H](O)[C@H](CO)NC(=O)[C@H](COCc1ccccc1)NC(=O)OC(C)(C)C`, the figure is -35.3% (inactive). Take `COc1cccc(C2Nc3ccccc3NC3=C2C(=O)CC(C)(C)C3)c1` (stereo not given): the “activity change, positive = activation” value is -5.16% (inactive). As to `Cn1c(CCN2CCN(c3ccccc3)CC2)nc2cc(NC(=O)c3ccco3)ccc21`, the “activity change, positive = activation” value was -43.4% (inactive). Same read-out and setting: the value for `CCCC(C)NC(=O)c1ccc(OCc2ccc(Cl)cc2)c(OC)c1` (stereo not given) was -13.6% (inactive).

As for `COCC1CCN(C(=O)c2ccc3oc(Cc4ccccc4)nc3c2)C1` (stereo not given), the “activity change, positive = activation” value was -18.2% (inactive). Same read-out and setting: as for `COC(=O)Nc1nc2ccc(Br)cc2s1`, the figure is 17.5% (inactive); as for `NC(=O)C(=O)NN=C1C2CC3CC(C2)CC1C3`, -9.92% (inactive). Same read-out and setting: the value for `O=C(CCc1cccc(Cl)c1)NC1CCCN(Cc2ccccc2F)C1` (stereo not given) was 8.73% (inactive). Regarding `COc1ccc(/C=C\C(=O)c2c(O)ccc3c(C)cc(=O)oc23)cc1OC`, the “activity change, positive = activation” value was -52.3% (inactive). Regarding `O=C(CSc1nccn1Cc1ccco1)Nc1ccccc1F`, the Potency was 36.8 µM (active). With `CCCc1cc(C(=O)Nc2ccccc2SC)no1`, the “activity change, positive = activation” value was -2.99% (inactive).

For the compound `Cc1ccc2c(c1)sc1nc(=O)n(-c3ccccc3)c(=O)n12`, the “activity change, positive = activation” value was -28.1% (inactive). On the same count and under the same terms, as for `CCOCC(=O)Nc1c(C(=O)Nc2ccc3c(c2)OCCO3)oc2ccccc12`, the figure is -45.9% (inactive). As to `COc1ccc([N+](=O)[O-])cc1COc1ccc2c(-c3ccccc3)cc(=O)oc2c1`, the Potency was 1.46 µM (active).

Turning to `CNC(=O)Cn1nc(C)c2ccccc2c1=O`, the “activity change, positive = activation” value is -12.4% (inactive). Regarding `COc1ccc(-c2csc(Nc3ncccn3)n2)cc1C`, the “activity change, positive = activation” value is 5.9% (inactive). On the same count and under the same terms, as for `O=C(NCCSCc1c(F)cccc1Cl)c1ccc(CN2CCOCC2)cc1`, the figure is -51.3% (inactive); as for `CC(Sc1nnc(C(F)(F)F)n1C)C(=O)Nc1ccc(S(N)(=O)=O)cc1` (stereo not given), -6.53% (inactive). Take `Cc1ccc(C2C3=C(CC(C)(C)CC3=O)N(CCN3CCOCC3)C3=C2C(=O)CC(C)(C)C3)cc1`: the Potency was 16.4 µM (active).
